# Bioassay records (PubChem)
# This is a sample that favours compounds with a hit; in the whole collection about 7.8% have one here.
# PD-1 reverse act: activators reversing PD-1 mediated T-cell inhibition; primary human CD4 T cells, PD-L1 beads, CellTiter-Glo 96 h; 29,000 tested, under 10 active; activation, % (no concentration beside the values); AID 2316; call rule not given here;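 also: 0% = median vehicle wells and 100% = positive control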
# NOMO-1 viab: STK33 inhibitor candidate reducing NOMO-1 cell viability; AID 2330; inhibition, % (concentration not given with the values); NOMO-1 AML viability, CellTiter-Glo luminescence, 72 h; actives 7.5% (n = 37,000); in the data active = inhibition above about 80%; inconclusive = no clear call, values can overlap the other calls
# Hedgehog inh: Sonic Hedgehog pathway inhibition. Shh-LIGHT2 Gli-luciferase reporter, 30 h. inhibition, % (no concentration beside the values). actives 2.1% (n = 22,000);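 active = mean inhibition across valid replicates above about 65%, limit read from the data; inconclusive = mean under the limit, yet half or more replicates past it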;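 also: pathway switched on by Shh-conditioned medium diluted 1 in 25 in low serum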
# MITF inh: blocks MITF activity | actives 0.28% (n = 37,000) | TRPM1 promoter luciferase, luminescence, 24 h | AID 2240 | inhibition, % (concentration not given with the values); in the data active = inhibition above about 85%; inconclusive = no clear call, values can overlap the other calls; inactive = below about 68%;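 also: human melanocyte line stably carrying TRPM1 promoter luciferase reporter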
# * marks the source's active call; other numbers are inactive results; ? = inconclusive; . = no result given.
SMILES,PD-1 reverse act,NOMO-1 viab,Hedgehog inh,MITF inh
O=C(CSc1nc2sc3c(c2c(=O)n1-c1ccccc1)CCCC3)Nc1ccccc1,.,29,.,-3
C[C@@H]1CCCCO[C@H](CN(C)C)[C@@H](C)CN([C@H](C)CO)C(=O)c2cc(NC(=O)Nc3ccc(C(F)(F)F)cc3)ccc2O1,-2,13,-57,-15
N#Cc1ccc(C(=O)Cn2cc(C(F)(F)F)ccc2=O)cc1,1,10,7,10
C[C@@H]1CN([C@H](C)CO)C(=O)c2cc(N(C)C)ccc2O[C@@H]1CN(C)Cc1ccc(C(=O)Nc2ccccc2N)cc1,-5,110*,.,41
CCOC(=O)c1cnc(S/C=C/C(=O)c2ccc(Cl)cc2)nc1N,-3,117*,-33,-9
N#Cc1c(C(F)(F)F)cc(-c2cccs2)nc1SCC(=O)Nc1c(F)cccc1F,1,16,.,-23
COc1ccc(NC(=O)Nc2cccc3c2O[C@@H](CN(C)Cc2ccc(Oc4ccccc4)cc2)[C@H](C)CN([C@@H](C)CO)C3=O)cc1,-1,91*,0,40
COc1ccc(S(=O)(=O)Nc2ccc3c(c2)C(=O)N([C@@H](C)CO)C[C@@H](C)[C@H](CN(C)Cc2ccc(C(=O)Nc4ccccc4N)cc2)O3)cc1,-1,40,.,9
COCCNC(=O)c1c(NC(=O)c2nc(SC)ncc2Cl)sc2c1CCCC2,-5,138*,.,20
COC(=O)c1cccc(NC(=O)CN(c2ccc(F)c(Cl)c2)S(C)(=O)=O)c1C,-2,106*,.,-9
COc1cc(OC)c2c(=O)c(OC)c(-c3ccccc3)oc2c1,1,1,-14,-22
CSc1ncc(Cl)c(C(=O)Nc2sc3c(c2C(=O)NCCc2ccccc2)CCC3)n1,1,19,.,-13
COC(=O)c1ccccc1S(=O)(=O)/C(C#N)=C/Nc1nc(SC)nc(C2CC2)n1,0,14,4,-11
Cc1cc(C(=O)Nc2cccc3c2O[C@H](CN(C)Cc2ccc(-c4ccccc4)cc2)[C@@H](C)CN([C@H](C)CO)C3=O)n(C)n1,-1,89*,40,50
CCc1ccc(N=Cc2c(O)n(-c3ccccc3)c(=O)c3ccccc23)cc1,0,120*,-6,-16
COc1ccc(S(=O)(=O)Nc2ccc3c(c2)C(=O)N([C@H](C)CO)C[C@H](C)[C@@H](CN(C)Cc2ccc(Cl)c(Cl)c2)OCCCC[C@@H](C)O3)cc1,.,125*,69*,?
O=[N+]([O-])c1nn(-c2ccc(Cl)cc2)n(O)c1=NCc1ccccn1,-8,112*,.,22
C[C@H](CO)N1C[C@H](C)[C@H](CN(C)Cc2ccc(C(=O)Nc3ccccc3N)cc2)Oc2ccc(N(C)C)cc2C1=O,-2,111*,.,30
COC(=O)c1cccc(NC(=O)CN(c2cccc(F)c2)S(C)(=O)=O)c1C,.,98*,.,-19
O=C(CNS(=O)(=O)c1ccccc1)Nc1cccc(F)c1,-1,-2,.,-28
CN(C)S(=O)(=O)c1ccc(C(=O)Nc2nc3c(s2)CCc2ccccc2-3)cc1,-2,113*,.,53
O=C(CN(c1ccc(F)cc1)S(=O)(=O)c1ccc2c(c1)OCCO2)N1CCc2ccccc2C1,.,6,.,5
CC1CCCC2OC2C(=O)c2c(O)cc(O)cc2CC(=O)O1 (configuration not stated),2,15,-19,2
O=C1NC(=O)C(Cc2ccccc2)N1 (configuration not stated),1,8,.,-9
C[C@H](CO)N1C[C@H](C)[C@@H](CN(C)Cc2ccc(Cl)c(Cl)c2)Oc2c(NC(=O)C3CCOCC3)cccc2C1=O,0,34,-2,-10
C[C@@H]1CN([C@@H](C)CO)C(=O)c2cccc(NC(=O)c3ccc(-c4nccs4)cc3)c2O[C@@H]1CN(C)Cc1ccc(C(F)(F)F)cc1,-6,88*,62,37
Cc1ccc(NC(=O)c2cc(=O)[nH]c(=O)[nH]2)cc1,2,-2,-20,-33
C[C@@H]1CCCCO[C@H](CN(C)C(=O)CCCN(C)C)[C@@H](C)CN([C@H](C)CO)C(=O)c2cc(NC(=O)CCC(F)(F)F)ccc2O1,.,8,77*,-4
C[C@@H]1CN([C@H](C)CO)C(=O)c2cc(NS(=O)(=O)c3ccccc3)ccc2O[C@@H]1CN(C)Cc1ccc(Oc2ccccc2)cc1,-3,71,88*,35
C[C@@H]1CN([C@H](C)CO)C(=O)c2cccc(NC(=O)Nc3ccc(C(F)(F)F)cc3)c2O[C@H]1CN(C)Cc1ccc(Oc2ccccc2)cc1,-2,71,-16,14
